Records with an inconclusive call do not appear. Activity calls are given as the source filed them. Calls follow the shape of the dose curve; as a rule, active = well fitted curve in the direction sought with a large enough effect; inconclusive = small, poorly fitted or top-dose-only effect, or another doubt; inactive = no such curve, though single readings can be large; an effect the other way counts as inactive or inconclusive.
Assays:
[1] = qHTS of pediatric cancer cell lines to identify multiple opportunities for drug repurposing: Primary screen for NB1643 cells (AID 1347099); also: nearly all actives have a fitted effect of over 50% in size
How it was run: (§1)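 Quantitative HTS format: each compound titrated (MIPE 11 points from 0.78 nM, NPC 8 points from 0.59 nM) onto cells plated 5 hours earlier. After 48 h at 37 degrees C, CellTiter-Glo luminescence was recorded.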

[2] = qHTS of pediatric cancer cell lines to identify multiple opportunities for drug repurposing: Primary screen for LAN-5 cells (AID 1347100)
How it was run: (§2)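 Viability after 48 h compound treatment at 37C, 500-1,000 cells/well, read as ATP luminescence with CellTiter-Glo. Primary screens used 11-point (MIPE, 0.78 nM-46 µM) or 8-point (NPC, 0.59 nM-46 µM) final concentrations; follow-up screens used 11-point dilutions.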

[3] = qHTS of pediatric cancer cell lines to identify multiple opportunities for drug repurposing: Primary screen for BT-12 cells (AID 1347101); also: nearly all actives have a fitted effect of over 25% in size
How it was run: (§3)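 Cells (500-1,000/well) rested 5 h, then received compounds for 48 h; metabolically active cells were measured by CellTiter-Glo luminescence. Final concentrations spanned up to 46 µM (MIPE, 11-point) or 0.59 nM-46 µM (NPC, 8-point) in primary screens, 11-point in follow-ups.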

[4] = qHTS of pediatric cancer cell lines to identify multiple opportunities for drug repurposing: Primary screen for Rh18 cells (AID 1347102); also: nearly all actives have a fitted effect of over 65% in size
How it was run: as §2

[5] = qHTS of pediatric cancer cell lines to identify multiple opportunities for drug repurposing: Primary screen for OHS-50 cells (AID 1347103); also: nearly all actives have a fitted effect of over 40% in size
How it was run: as §3

[6] = qHTS of pediatric cancer cell lines to identify multiple opportunities for drug repurposing: Primary screen for RD cells (AID 1347104); also: nearly all actives have a fitted effect of over 55% in size
How it was run: as §1

[7] = qHTS of pediatric cancer cell lines to identify multiple opportunities for drug repurposing: Primary screen for MG 63 (6-TG R) cells (AID 1347105); also: nearly all actives have a fitted effect of over 50% in size
How it was run: as §1

[8] = qHTS of pediatric cancer cell lines to identify multiple opportunities for drug repurposing: Primary screen for control Hh wild type fibroblast cells (AID 1347106); also: nearly all actives have a fitted effect of over 55% in size
How it was run: as §2

[9] = qHTS of pediatric cancer cell lines to identify multiple opportunities for drug repurposing: Primary screen for Rh30 cells (AID 1347107); also: nearly all actives have a fitted effect of over 75% in size
How it was run: as §2

[10] = qHTS of pediatric cancer cell lines to identify multiple opportunities for drug repurposing: Primary screen for SK-N-SH cells (AID 1347098); also: nearly all actives have a fitted effect of over 65% in size
How it was run: as §3

[11] = qHTS of pediatric cancer cell lines to identify multiple opportunities for drug repurposing: Primary screen for Rh41 cells (AID 1347108); also: nearly all actives have a fitted effect of over 70% in size
How it was run: as §1

[12] = qHTS of pediatric cancer cell lines to identify multiple opportunities for drug repurposing: Confirmatory screen for NB1643 cells (AID 1347109); also: nearly all actives have a fitted effect of over 45% in size
How it was run: as §2

[13] = qHTS of pediatric cancer cell lines to identify multiple opportunities for drug repurposing: Confirmatory screen for A673 cells (AID 1347110); also: nearly all actives have a fitted effect of over 65% in size
How it was run: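 A673 cells seeded at 500-1,000 cells/well, rested 5 h, then dosed; primary MIPE 11-point (0.78 nM to 46 µM), NPC (0.59 nM to 46 µM); confirmatory 11-point. CellTiter-Glo luminescence after 48 h.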

[14] = qHTS of pediatric cancer cell lines to identify multiple opportunities for drug repurposing: Confirmatory screen for SK-N-MC cells (AID 1347111);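 also: cells exposed to compound for 48 h before the readout; nearly all actives have a fitted effect of over 70% in size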
How it was run: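 SK-N-MC cells at 500-1,000 cells/well in growth media were pre-incubated 5 h, then exposed to compounds at 11-point dilutions for 48 h at 37 degrees C, 5% CO2. Viability was read as CellTiter-Glo luminescence.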

[15] = qHTS of pediatric cancer cell lines to identify multiple opportunities for drug repurposing: Confirmatory screen for BT-12 cells (AID 1347112); also: nearly all actives have a fitted effect of over 55% in size
How it was run: as §2

[16] = qHTS of pediatric cancer cell lines to identify multiple opportunities for drug repurposing: Confirmatory screen for LAN-5 cells (AID 1347113); also: nearly all actives have a fitted effect of over 65% in size
How it was run: as §2

[17] = qHTS of pediatric cancer cell lines to identify multiple opportunities for drug repurposing: Confirmatory screen for NB-EBc1 cells (AID 1347115); also: nearly all actives have a fitted effect of over 45% in size
How it was run: as §2

[18] = qHTS of pediatric cancer cell lines to identify multiple opportunities for drug repurposing: Confirmatory screen for SJ-GBM2 cells (AID 1347116); also: nearly all actives have a fitted effect of over 60% in size
How it was run: (§4)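 Viability measured as metabolically active cells via CellTiter-Glo luminescence following 48 hours of compound exposure, 11-point dilutions in confirmatory testing. 500-1,000 cells/well plated 5 hours before dosing; controls were DMSO and 2.3 µM bortezomib.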

[19] = qHTS of pediatric cancer cell lines to identify multiple opportunities for drug repurposing: Confirmatory screen for BT-37 cells (AID 1347117); also: nearly all actives have a fitted effect of over 55% in size
How it was run: as §2

[20] = qHTS of pediatric cancer cell lines to identify multiple opportunities for drug repurposing: Confirmatory screen for DAOY cells (AID 1347114); also: nearly all actives have a fitted effect of over 65% in size
How it was run: as §4
Potency is read from the fitted curve at half-maximal effect.

Structure (SMILES)	Potency [1]	Potency [2]	Potency [3]	Potency [4]	Potency [5]	Potency [6]	Potency [7]	Potency [8]	Potency [9]	Potency [10]	Potency [11]	Potency [12]	Potency [13]	Potency [14]	Potency [15]	Potency [16]	Potency [17]	Potency [18]	Potency [19]	Potency [20]
O=C(NCCS(=O)(=O)c1ccc(C(F)(F)F)cn1)c1ccc(Cl)cc1	inactive	inactive	inactive	inactive	inactive	inactive	inactive	inactive	inactive	–	–	–	–	–	–	–	–	–	–	–
CCc1cc2c(cc1N1CCC(N3CCOCC3)CC1)C(C)(C)c1[nH]c3cc(C#N)ccc3c1C2=O	–	–	inactive	–	–	inactive	inactive	–	–	inactive	inactive	–	–	–	–	–	–	–	–	–
O=c1[nH]nc(Sc2ncc([N+](=O)[O-])s2)n1-c1ccc2c(c1)OCCO2	4.69 µM (active)	8.33 µM (active)	17.2 µM (active)	9.35 µM (active)	–	13.2 µM (active)	5.9 µM (active)	14.8 µM (active)	10.5 µM (active)	–	6.62 µM (active)	7.37 µM (active)	9.27 µM (active)	5.85 µM (active)	9.27 µM (active)	7.37 µM (active)	7.37 µM (active)	13.1 µM (active)	16.5 µM (active)	–
O=C(C=Cc1cccnc1)NCCCCC1CCN(C(=O)c2ccccc2)CC1	–	–	–	–	–	–	–	inactive	–	0.482 µM (active)	0.118 µM (active)	inactive	inactive	inactive	inactive	inactive	inactive	–	inactive	inactive
O=C(NC1CCNCC1)c1[nH]ncc1NC(=O)c1c(Cl)cccc1Cl	–	–	1.93 µM (active)	–	0.968 µM (active)	0.332 µM (active)	3.72 µM (active)	–	–	1.71 µM (active)	0.743 µM (active)	–	0.414 µM (active)	3.02 µM (active)	3.02 µM (active)	–	–	1.31 µM (active)	2.4 µM (active)	1.17 µM (active)
CCC[C@H](NC(=O)C(C#N)=Cc1cccc(Br)n1)c1ccccc1	7.43 µM (active)	14.8 µM (active)	27.3 µM (active)	14.8 µM (active)	12.2 µM (active)	13.2 µM (active)	–	–	–	–	14.8 µM (active)	–	–	–	–	–	–	–	–	–
O=C(O)Cn1nnc(-c2cc(N3CCC(Oc4cc(F)ccc4Br)CC3)no2)n1	inactive	inactive	inactive	inactive	–	–	inactive	inactive	inactive	–	inactive	–	–	–	–	–	–	–	–	–
Nc1cc(C(F)(F)F)c(-c2cc(N3CCOCC3)nc(N3CCOCC3)n2)cn1	0.296 µM (active)	0.469 µM (active)	1.22 µM (active)	0.59 µM (active)	0.153 µM (active)	0.743 µM (active)	0.187 µM (active)	–	11.8 µM (active)	–	1.18 µM (active)	–	2.93 µM (active)	5.22 µM (active)	–	–	–	–	–	–
COc1cc2c(Oc3ccc(NC(=O)C4(C(=O)Nc5ccc(F)cc5)CC4)cc3F)ccnc2cc1OCCCN1CCOCC1	6.62 µM (active)	0.372 µM (active)	19.3 µM (active)	4.69 µM (active)	–	8.33 µM (active)	4.69 µM (active)	26.4 µM (active)	5.9 µM (active)	–	4.69 µM (active)	5.22 µM (active)	2.33 µM (active)	3.69 µM (active)	13.1 µM (active)	5.22 µM (active)	13.1 µM (active)	5.22 µM (active)	10.4 µM (active)	–
CCCCN1CCC(CNC(=O)c2c3n(c4ccccc24)CCCO3)CC1	–	–	–	–	–	4.69 µM (active)	0.935 µM (active)	1.18 µM (active)	inactive	15.2 µM (active)	–	–	–	–	–	–	–	–	–	–
Nc1ccccc1NC(=O)c1ccc(CNc2nccc(-c3cccnc3)n2)cc1	0.296 µM (active)	0.743 µM (active)	4.85 µM (active)	2.09 µM (active)	0.968 µM (active)	2.96 µM (active)	3.72 µM (active)	14.8 µM (active)	inactive	–	1.18 µM (active)	–	2.61 µM (active)	inactive	–	–	inactive	1.47 µM (active)	inactive	–
Cc1ccc(C(=O)Nc2cccc(C(F)(F)F)c2)cc1-c1ccc2nc(NCCN3CCOCC3)ncc2c1	5.26 µM (active)	14.8 µM (active)	7.69 µM (active)	7.43 µM (active)	3.85 µM (active)	5.9 µM (active)	–	14.8 µM (active)	–	–	14.8 µM (active)	6.57 µM (active)	13.1 µM (active)	14.7 µM (active)	–	9.27 µM (active)	–	13.1 µM (active)	4.14 µM (active)	–
Cc1[nH]nc2ccc(-c3cncc(OC[C@@H](N)Cc4ccccc4)c3)cc12	0.935 µM (active)	0.372 µM (active)	1.72 µM (active)	3.32 µM (active)	–	3.32 µM (active)	–	–	inactive	–	4.69 µM (active)	1.17 µM (active)	1.51 µM (active)	2.33 µM (active)	9.27 µM (active)	3.29 µM (active)	–	–	2.93 µM (active)	–

Reference: PubChem BioAssay (NCATS)
